Records with an inconclusive call do not appear. Calls of active or inactive are those of the source. Rule for the calls, unless noted: active = hit-call score of the fitted dose curve at least 0.9, where 1 is the maximum; inactive = score below 0.9.
How the values were obtained:
[1] = ATG_RORE_CIS: Attagene CIS-FACTORIAL HepG2 Assay for human RAR-related Orphan Receptor Element (RORE) (AID 2282959); conditions: HepG2 Attagene cis-factorial RORE reporter, mRNA; actives raise or lower the signal
Procedure, shortened: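 Transient MRTU transfection of human HepG2 liver cells (FuGene 6); 24 h compound exposure; TriZol RNA, oligo(dT) RT, PCR, FAM labeling, HpaI cut, CE fragment analysis. DMSO = negative control/baseline.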

[2] = ATG_Sox_CIS: Attagene CIS-FACTORIAL HepG2 Assay for human SRY-box transcription factor (SOX) (AID 2282960); conditions: HepG2 Attagene cis-factorial SOX reporter, mRNA; actives raise or lower the signal
Procedure, shortened: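 Endogenous factor activity in human liver HepG2 cells carrying transfected cis-regulated reporter units. RNA taken 24 h post-dose, reverse-transcribed, PCR-amplified and sized by capillary electrophoresis. Gain or loss of signal fitted relative to DMSO.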

[3] = target: Transcription factor Sp1 (Homo sapiens) (UniProt P08047); assay: ATG_Sp1_CIS: Attagene CIS-FACTORIAL HepG2 Assay for human Specificity Protein 1 (Sp1) (AID 2282961); conditions: HepG2 Sp1 cis-reporter transcription, actives raise or lower the signal
Procedure, shortened: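 Transient MRTU-transfected HepG2, 24 h compound exposure. Total RNA → oligo(dT) RT → PCR of reporter → 6-FAM primer extension → HpaI digest → CE. Endpoint fitted both directions vs DMSO.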

[4] = ATG_SREBP_CIS: Attagene CIS-FACTORIAL HepG2 Assay for human Sterol Regulatory Element Binding (SREBP) (AID 2282962); conditions: HepG2 Attagene cis-factorial SREBP reporter, mRNA; actives raise or lower the signal
Procedure, shortened: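 Transfected HepG2 (cis-regulated reporter library, endogenous TFs) → compound 24 h → total RNA → oligo(dT) RT → reporter-specific PCR → FAM primer extension, HpaI cut → CE fluorescence. Fit bidirectional vs DMSO.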

[5] = target: Signal transducer and activator of transcription 3 (Homo sapiens) (UniProt P40763); assay: ATG_STAT3_CIS: Attagene CIS-FACTORIAL HepG2 Assay for human Signal Transducer and Activator of Transcription 3 (STAT3) (AID 2282963); conditions: HepG2, Attagene cis-factorial STAT3 reporter transcription; actives raise or lower the signal
Procedure, shortened: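 After a 24 h compound incubation, total RNA from MRTU-transfected HepG2 cells was converted to cDNA and reporter sequences PCR-amplified, labelled and profiled by capillary electrophoresis. Gain and loss of signal were referenced to DMSO.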

[6] = ATG_TA_CIS: Attagene CIS-FACTORIAL HepG2 Assay for human TA Basal Promoter (AID 2282964); conditions: HepG2 Attagene CIS-factorial TA basal promoter reporter; actives raise or lower the signal
Procedure, shortened: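 HepG2 cells transiently transfected with multiplexed cis-promoter reporter units, dosed 24 h. Reporter mRNA measured by RT-PCR, 6-FAM labelling, HpaI digestion and capillary electrophoresis; bidirectional fit versus DMSO baseline, serving as background control.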

[7] = ATG_TCF_b_cat_CIS: Attagene CIS-FACTORIAL HepG2 Assay for human T-Cell-Factor with beta-catenin (TCF/b-cat) (AID 2282965); conditions: HepG2 TCF/beta-catenin cis-reporter transcription, actives raise or lower the signal
Procedure, shortened: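 Measured: reporter mRNA in HepG2 transiently transfected with cis-promoter reporter units, 24 h after chemical addition. Fitting was bidirectional, DMSO as negative control.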

[8] = ATG_TAL_CIS: Attagene CIS-FACTORIAL HepG2 Assay for human TAL Basal Promoter (AID 2282966); conditions: HepG2 Attagene cis-factorial TAL promoter reporter; actives raise or lower the signal;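 note: background control endpoint measuring basal TAL promoter reporter mRNA not a specific factor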
Procedure, shortened: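 Fluorescence of labelled reporter cDNA fragments, resolved by capillary electrophoresis, gave the readout. Human HepG2 liver cells carried transiently transfected cis-element reporter units and were treated for 24 hours; activity was fitted bidirectionally against DMSO.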

[9] = ATG_TGFb_CIS: Attagene CIS-FACTORIAL HepG2 Assay for human Transforming Growth Factor (TGF) (AID 2282967); conditions: HepG2 Attagene CIS TGFb reporter, mRNA transcription; actives raise or lower the signal
Procedure, shortened: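 HepG2 cells transiently transfected with cis-promoter-driven multiplexed reporter units; 24 h compound exposure. Reporter mRNA measured by RT-PCR, 6-FAM labeling, HpaI digestion and capillary electrophoresis; bidirectional fit versus DMSO baseline.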

[10] = target: Nuclear receptor subfamily 1 group I member 3 (Homo sapiens) (UniProt Q14994); assay: ATG_CAR_TRANS: Attagene TRANS-FACTORIAL HepG2 Assay for human Constitutive Androstane Receptor (CAR) (AID 2282969; active = hit-call score of the fitted dose curve at least 0.9, where 1 is the maximum;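 note: activators raise reporter mRNA above DMSO so AC50 marks induction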); conditions: HepG2 Attagene TRANS-FACTORIAL CAR reporter
Procedure, shortened: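 Readout is reporter mRNA induction, quantified by fluorescent primer extension and capillary electrophoresis after RT-PCR. Cells were HepG2 transiently carrying chimeric NR-Gal4 constructs with GAL4-UAS reporters, treated for 24 h; activity scored upward from DMSO.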

[11] = target: Estrogen receptor (Homo sapiens) (UniProt P03372); assay: ATG_ERa_TRANS: Attagene TRANS-FACTORIAL HepG2 Assay for human Estrogen Receptor alpha (ERa) (AID 2282970; active = hit-call score of the fitted dose curve at least 0.9, where 1 is the maximum); conditions: HepG2 Attagene TRANS ERa GAL4 reporter, mRNA
Procedure, shortened: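 Human liver HepG2, transient transfection of multiple GAL4-UAS reporter units; TRANS format (exogenous NR-Gal4 chimera). 24 h dosing. Readout: reporter mRNA, RT-PCR, 6-FAM primer extension, HpaI digest, capillary electrophoresis. Positive direction vs DMSO.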

[12] = target: X-box-binding protein 1 (Homo sapiens) (UniProt P17861); assay: ATG_Xbp1_CIS: Attagene CIS-FACTORIAL HepG2 Assay for human X-box Binding Protein 1 (XBP1) (AID 2282972); conditions: HepG2 XBP1 cis-element reporter, Attagene multiplex; actives raise or lower the signal
Procedure, shortened: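 HepG2, transient MRTU transfection (cis-promoter driven), 24 h compound exposure. Total RNA → oligo(dT) RT → PCR → 6-FAM labeling → HpaI cut → CE. Bidirectional fit vs DMSO.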

[13] = ATG_PPRE_CIS: Attagene CIS-FACTORIAL HepG2 Assay for human Peroxisome Proliferator-activated Response Element (PPRE) (AID 2282958); conditions: HepG2 PPRE cis-element reporter, Attagene transcription factor profiling; actives raise or lower the signal
Procedure, shortened: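 HepG2, transient MRTU transfection (cis promoter elements, endogenous TFs). 24 h dosing. RNA → oligo(dT) RT → PCR → 6-FAM primer extension → HpaI digest → CE. Bidirectional fit vs DMSO.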

[14] = ATG_M_19_TRANS: Attagene TRANS-FACTORIAL HepG2 Assay for M19 Transcription Factor (Internal Marker) (AID 2282974; active = hit-call score of the fitted dose curve at least 0.9, where 1 is the maximum); conditions: HepG2 Attagene TRANS-FACTORIAL M19 internal marker reporter
Procedure, shortened: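 Fluorescence of 6-FAM-labelled reporter cDNA fragments, separated by capillary electrophoresis, served as the readout. These derived from HepG2 cells carrying transfected GAL4-UAS reporter units after 24 h dosing, with DMSO as negative control.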

[15] = ATG_VDRE_CIS: Attagene CIS-FACTORIAL HepG2 Assay for human Vitamin D Receptor Element (VDRE) (AID 2282968); conditions: HepG2 VDRE cis-reporter transcription, actives raise or lower the signal
Procedure, shortened: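 In transiently transfected HepG2 liver cells, gain or loss of reporter mRNA after 24 h exposure is scored relative to DMSO, using fluorescence detection by capillary electrophoresis of RT-PCR products.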

[16] = ATG_GAL4_TRANS: Attagene TRANS-FACTORIAL HepG2 Assay for GAL4 (Internal Marker) (AID 2282976; active = hit-call score of the fitted dose curve at least 0.9, where 1 is the maximum); conditions: HepG2 Attagene TRANS GAL4 internal marker reporter
Procedure, shortened: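 First, HepG2 cells were transfected with reporter units under GAL4-UAS control. Next, they were treated with chemical for 24 h. Finally, RNA was reverse-transcribed, PCR-amplified, FAM-labelled and resolved by capillary electrophoresis, with induction scored against DMSO.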

[17] = ATG_PXRE_CIS: Attagene CIS-FACTORIAL HepG2 Assay for human Pregnane X Receptor Element (PXRE) (AID 2282957); conditions: HepG2 Attagene CIS-FACTORIAL PXRE reporter, mRNA; actives raise or lower the signal
Procedure, shortened: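 Transfect HepG2 with MRTUs (cis promoter elements); dose chemical, incubate 24 h; isolate RNA, RT with oligo(dT), PCR, 6-FAM label, HpaI cut, CE. Gain/loss fit vs DMSO.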

[18] = target: Estrogen-related receptor gamma (Homo sapiens) (UniProt P62508); assay: ATG_ERRg_TRANS: Attagene TRANS-FACTORIAL HepG2 Assay for human Estrogen-Related Receptor gamma (ERRg) (AID 2282977; active = hit-call score of the fitted dose curve at least 0.9, where 1 is the maximum;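 note: hits increase reporter signal over DMSO so potencies reflect activators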); conditions: HepG2 Attagene TRANS reporter, ERRg transactivation
Procedure, shortened: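 Transient HepG2 transfectants, 24 h compound exposure, GAL4-UAS reporter mRNA by RT-PCR/6-FAM labelling/capillary electrophoresis; positive direction vs DMSO.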

[19] = target: Steroid hormone receptor ERR1 (Homo sapiens) (UniProt P11474); assay: ATG_ERRa_TRANS: Attagene TRANS-FACTORIAL HepG2 Assay for human Estrogen-Related Receptor alpha (ERRa) (AID 2282971; active = hit-call score of the fitted dose curve at least 0.9, where 1 is the maximum); conditions: HepG2 Attagene TRANS reporter, ERRa transactivation
Procedure, shortened: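 Reporter transcript induction was quantified by RT-PCR and capillary electrophoresis of FAM-labelled, HpaI-cut products after 24 h treatment of HepG2 cells carrying transiently transfected GAL4-UAS reporter units and an exogenous ERRa-Gal4 fusion; activity scored as increase over DMSO.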

Sequence of Transcription factor Sp1 (Homo sapiens) (P08047 whole entry, looked up): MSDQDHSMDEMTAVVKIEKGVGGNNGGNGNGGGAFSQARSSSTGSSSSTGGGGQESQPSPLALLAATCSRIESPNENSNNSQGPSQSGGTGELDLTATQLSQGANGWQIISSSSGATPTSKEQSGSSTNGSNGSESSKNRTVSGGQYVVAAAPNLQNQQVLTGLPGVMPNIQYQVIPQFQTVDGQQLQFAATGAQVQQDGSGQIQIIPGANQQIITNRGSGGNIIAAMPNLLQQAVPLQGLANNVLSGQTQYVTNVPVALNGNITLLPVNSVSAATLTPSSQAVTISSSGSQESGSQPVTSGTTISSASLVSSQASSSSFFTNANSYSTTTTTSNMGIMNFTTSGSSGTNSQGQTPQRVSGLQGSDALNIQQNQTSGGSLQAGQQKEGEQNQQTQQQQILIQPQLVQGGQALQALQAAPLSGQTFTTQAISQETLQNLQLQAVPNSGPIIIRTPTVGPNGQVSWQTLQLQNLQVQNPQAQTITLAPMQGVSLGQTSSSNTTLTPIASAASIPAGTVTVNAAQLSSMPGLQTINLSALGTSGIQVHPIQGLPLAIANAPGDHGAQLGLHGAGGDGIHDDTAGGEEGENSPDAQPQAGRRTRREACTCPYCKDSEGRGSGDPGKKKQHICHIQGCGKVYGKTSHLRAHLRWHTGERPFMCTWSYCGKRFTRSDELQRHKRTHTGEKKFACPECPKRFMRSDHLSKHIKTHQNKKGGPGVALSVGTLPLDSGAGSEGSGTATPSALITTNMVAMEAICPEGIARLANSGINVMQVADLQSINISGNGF
Sequence of Signal transducer and activator of transcription 3 (Homo sapiens) (P40763 whole entry, looked up): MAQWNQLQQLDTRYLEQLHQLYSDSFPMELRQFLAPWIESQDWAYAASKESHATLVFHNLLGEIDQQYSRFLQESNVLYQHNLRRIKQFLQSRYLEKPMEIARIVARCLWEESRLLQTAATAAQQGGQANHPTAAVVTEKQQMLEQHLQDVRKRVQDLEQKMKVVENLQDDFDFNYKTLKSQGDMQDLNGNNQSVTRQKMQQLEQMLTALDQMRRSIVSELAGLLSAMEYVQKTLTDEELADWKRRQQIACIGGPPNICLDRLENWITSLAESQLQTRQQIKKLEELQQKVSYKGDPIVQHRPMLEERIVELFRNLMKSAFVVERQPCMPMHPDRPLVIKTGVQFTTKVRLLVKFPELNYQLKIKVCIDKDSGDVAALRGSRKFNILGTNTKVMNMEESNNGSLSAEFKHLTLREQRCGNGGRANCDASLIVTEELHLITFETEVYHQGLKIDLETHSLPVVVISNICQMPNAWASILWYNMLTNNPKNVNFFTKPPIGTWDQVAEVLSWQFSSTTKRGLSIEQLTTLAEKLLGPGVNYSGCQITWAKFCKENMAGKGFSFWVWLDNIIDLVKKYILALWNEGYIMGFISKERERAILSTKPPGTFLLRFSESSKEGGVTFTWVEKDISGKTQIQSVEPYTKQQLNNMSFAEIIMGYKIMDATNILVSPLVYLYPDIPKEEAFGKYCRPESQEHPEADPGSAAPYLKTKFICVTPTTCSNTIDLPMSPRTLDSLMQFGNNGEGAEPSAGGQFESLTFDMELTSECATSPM
Sequence of X-box-binding protein 1 (Homo sapiens) (P17861 whole entry, looked up): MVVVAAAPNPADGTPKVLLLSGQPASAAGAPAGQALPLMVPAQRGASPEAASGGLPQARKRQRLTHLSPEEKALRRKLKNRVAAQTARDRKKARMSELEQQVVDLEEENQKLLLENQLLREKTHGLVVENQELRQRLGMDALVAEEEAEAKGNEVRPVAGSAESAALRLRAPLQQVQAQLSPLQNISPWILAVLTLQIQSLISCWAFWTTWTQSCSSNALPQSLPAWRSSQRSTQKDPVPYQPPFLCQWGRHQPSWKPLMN
Sequence of Estrogen-related receptor gamma (Homo sapiens) (P62508 whole entry, looked up, the tested form may be a part): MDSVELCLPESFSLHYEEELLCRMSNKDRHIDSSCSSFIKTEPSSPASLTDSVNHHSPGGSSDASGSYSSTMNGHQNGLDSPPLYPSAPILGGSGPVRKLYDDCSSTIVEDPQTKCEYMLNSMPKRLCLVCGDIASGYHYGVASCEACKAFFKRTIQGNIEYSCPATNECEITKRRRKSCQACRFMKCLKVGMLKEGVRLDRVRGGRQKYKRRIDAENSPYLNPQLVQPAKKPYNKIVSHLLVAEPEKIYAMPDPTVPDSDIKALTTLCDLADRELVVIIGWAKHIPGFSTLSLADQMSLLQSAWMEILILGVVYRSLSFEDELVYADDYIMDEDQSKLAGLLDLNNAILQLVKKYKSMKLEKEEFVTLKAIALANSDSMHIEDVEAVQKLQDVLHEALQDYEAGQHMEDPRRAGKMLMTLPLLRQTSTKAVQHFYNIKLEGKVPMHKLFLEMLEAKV
Sequence of Estrogen receptor (Homo sapiens) (P03372 whole entry, looked up, the tested form may be a part): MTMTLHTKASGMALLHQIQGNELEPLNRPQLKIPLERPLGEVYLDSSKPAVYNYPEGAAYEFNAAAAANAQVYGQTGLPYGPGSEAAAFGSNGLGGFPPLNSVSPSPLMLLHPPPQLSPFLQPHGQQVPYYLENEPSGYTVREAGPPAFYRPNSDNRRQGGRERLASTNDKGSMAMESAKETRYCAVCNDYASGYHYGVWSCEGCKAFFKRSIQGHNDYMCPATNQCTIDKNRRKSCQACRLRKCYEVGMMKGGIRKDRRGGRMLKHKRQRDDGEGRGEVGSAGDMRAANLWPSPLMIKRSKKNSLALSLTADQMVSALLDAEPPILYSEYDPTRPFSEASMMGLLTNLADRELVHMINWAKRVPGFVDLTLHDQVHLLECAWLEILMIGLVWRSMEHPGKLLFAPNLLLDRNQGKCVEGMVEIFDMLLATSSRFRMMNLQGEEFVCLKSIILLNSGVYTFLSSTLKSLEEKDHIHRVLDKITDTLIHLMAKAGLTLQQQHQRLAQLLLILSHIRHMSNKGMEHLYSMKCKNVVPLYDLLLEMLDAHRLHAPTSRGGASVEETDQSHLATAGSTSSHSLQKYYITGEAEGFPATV
Sequence of Nuclear receptor subfamily 1 group I member 3 (Homo sapiens) (Q14994 whole entry, looked up, the tested form may be a part): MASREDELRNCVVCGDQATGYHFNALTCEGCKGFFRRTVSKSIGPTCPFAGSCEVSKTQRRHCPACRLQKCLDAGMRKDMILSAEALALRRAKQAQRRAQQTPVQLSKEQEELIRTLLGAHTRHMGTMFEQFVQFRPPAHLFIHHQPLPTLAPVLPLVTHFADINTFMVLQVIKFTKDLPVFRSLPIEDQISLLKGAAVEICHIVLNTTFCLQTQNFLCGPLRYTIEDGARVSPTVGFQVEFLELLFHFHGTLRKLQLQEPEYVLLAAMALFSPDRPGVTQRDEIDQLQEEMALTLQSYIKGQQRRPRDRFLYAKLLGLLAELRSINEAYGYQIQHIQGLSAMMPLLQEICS
Sequence of Steroid hormone receptor ERR1 (Homo sapiens) (P11474 whole entry, looked up, the tested form may be a part): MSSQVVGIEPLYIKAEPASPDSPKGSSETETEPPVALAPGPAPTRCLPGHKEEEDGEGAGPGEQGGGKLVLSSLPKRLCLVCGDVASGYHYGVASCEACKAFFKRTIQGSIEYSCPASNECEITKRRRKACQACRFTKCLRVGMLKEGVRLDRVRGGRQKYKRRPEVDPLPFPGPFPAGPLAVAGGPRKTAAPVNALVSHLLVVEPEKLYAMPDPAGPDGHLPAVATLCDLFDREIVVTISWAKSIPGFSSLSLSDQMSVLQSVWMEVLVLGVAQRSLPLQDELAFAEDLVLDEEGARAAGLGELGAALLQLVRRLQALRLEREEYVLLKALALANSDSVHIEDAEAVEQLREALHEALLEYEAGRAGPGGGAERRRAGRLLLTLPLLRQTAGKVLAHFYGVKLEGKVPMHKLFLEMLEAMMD

With `C=CC(=C)CCC=C(C)C` the outcome [1] was “inactive”, the outcome [2] was “inactive” and the outcome [3] was “inactive”. For the same compound, the outcome [4] was “inactive”, the outcome [5] was “inactive” and the outcome [6] was “inactive”. The outcome [7] was “inactive”, the outcome [8] was “inactive” and the outcome [9] was “inactive”. For the same compound, the outcome [10] was “inactive”, the outcome [11] was “inactive” and the outcome [12] was “inactive”.
With `CC(C)c1cccc(C(C)C)c1N1C(=O)c2ccc(O)cc2C1=O` the AC50 [13] was 26.9 µM (active), the AC50 [2] was 122 µM (active) and the AC50 [3] was 74.2 µM (active). For the same compound, the AC50 [4] was 100 µM (active), the outcome [5] was “inactive” and the outcome [6] was “inactive”. For the same compound, the AC50 [7] was 100 µM (active), the outcome [8] was “inactive” and the outcome [9] was “inactive”. The AC50 [12] was 100 µM (active) and the outcome [14] was “inactive”.
For `COCCOCCOCCOC`, the outcome [1] was “inactive”, the outcome [2] was “inactive” and the outcome [3] was “inactive”. The outcome [4] was “inactive”, the outcome [5] was “inactive” and the outcome [6] was “inactive”. The outcome [7] was “inactive”, the outcome [8] was “inactive” and the outcome [9] was “inactive”. For the same compound, the outcome [15] was “inactive”, the outcome [12] was “inactive” and the outcome [14] was “inactive”. For the same compound, the outcome [16] was “inactive”.
With `CC(C)CC(C)(O)C#CC(C)(O)CC(C)C` (stereo not drawn) the outcome [1] was “inactive”, the outcome [2] was “inactive” and the outcome [3] was “inactive”. The outcome [4] was “inactive”, the outcome [5] was “inactive” and the outcome [6] was “inactive”. For the same compound, the outcome [7] was “inactive”, the outcome [8] was “inactive” and the outcome [9] was “inactive”. The outcome [15] was “inactive”, the outcome [12] was “inactive” and the outcome [14] was “inactive”.
For `On1ccccc1=S`, the outcome [17] was “inactive”, the outcome [13] was “inactive” and the outcome [1] was “inactive”. The outcome [2] was “inactive”, the outcome [3] was “inactive” and the outcome [4] was “inactive”. The outcome [5] was “inactive”, the outcome [6] was “inactive” and the outcome [7] was “inactive”. The outcome [8] was “inactive”, the outcome [9] was “inactive” and the outcome [12] was “inactive”. The outcome [18] was “inactive”.
For `O=C(CCCCCCCCc1cccnc1)N1CCC(C=C(c2ccccc2)c2ccccc2)CC1`, the AC50 [17] was 0.438 µM (active), the AC50 [13] was 1.07 µM (active) and the outcome [2] was “inactive”. For the same compound, the AC50 [3] was 8.56 µM (active), the AC50 [4] was 8.12 µM (active) and the AC50 [5] was 19.5 µM (active). For the same compound, the AC50 [6] was 16.1 µM (active), the AC50 [7] was 8.08 µM (active) and the outcome [8] was “inactive”. The outcome [9] was “inactive”, the AC50 [15] was 1.85 µM (active) and the outcome [19] was “inactive”. The AC50 [12] was 3.5 µM (active).
For `CCCCCCc1ccc(O)cc1O`, the AC50 [1] was 42 µM (active), the outcome [2] was “inactive” and the outcome [3] was “inactive”. For the same compound, the outcome [4] was “inactive”, the outcome [5] was “inactive” and the outcome [6] was “inactive”. For the same compound, the AC50 [7] was 47.8 µM (active), the outcome [8] was “inactive” and the outcome [9] was “inactive”. The AC50 [15] was 38.7 µM (active) and the AC50 [12] was 55.3 µM (active).
With `CCCCC(CC)COC(=O)CCCCCCCCC(=O)OCC(CC)CCCC` (stereo not drawn) the outcome [17] was “inactive”, the outcome [13] was “inactive” and the outcome [1] was “inactive”. The outcome [2] was “inactive”, the outcome [3] was “inactive” and the outcome [4] was “inactive”. The outcome [5] was “inactive”, the outcome [6] was “inactive” and the outcome [7] was “inactive”. For the same compound, the outcome [8] was “inactive”, the outcome [9] was “inactive” and the outcome [12] was “inactive”. The outcome [14] was “inactive”.

— PubChem BioAssay (EPA / NIEHS)
